# Test system: Plasmodium falciparum
# Assay: GSK_TCMDC: Inhibition of Plasmodium falciparum 3D7 in whole red blood cells, using parasite LDH activity as an index of growth. Test compounds present at 2uM
# Assay type: functional
row,SMILES,Inhibition [%]
1,CN(CCN1CCCC1)c1nc2cc(-n3cnc4cc(-c5ccc(Cl)cc5)sc4c3=O)ccc2[nH]1.CS(=O)(=O)O,93
2,CCOc1ccc(N(CC)S(=O)(=O)c2cc(Br)cc3c2N(C(=O)C2CC2)CC3)cc1,99
3,CC(C)n1cc(CN2CCCC(C(=O)Nc3cccc(-c4cc5ccccc5[nH]4)c3)C2)cn1 (stereo unspecified),96
4,C=CCOc1ccc(C(=O)Nc2nonc2-c2ccc(OC)c(OC)c2)cc1,100
5,CC(C)C(=O)ONC1=NC(=N)N(OCCCOc2cc(Cl)c(Cl)cc2Cl)C(C)(C)N1,95
6,Cc1cc(CNCC2CCC(CNCCCc3ccccc3)CC2)ccc1O (stereo unspecified),100
7,Cc1ccc(C(NC(=O)C2CCCCC2)c2ccc3cccnc3c2O)cc1 (stereo unspecified),91
8,O=C(Nc1cccc([N+](=O)[O-])c1)Nc1ccc(Cl)c(C(F)(F)F)c1,96
9,O=C(Nc1ccc(OC2CCN(Cc3ccsc3)C2)c(Cl)c1)c1ccsc1.O=C(O)C(F)(F)F (stereo unspecified),85
10,CCCCOC(=O)NCCCC[C@H](NC(=O)OC(C)(C)C)C(=O)N[C@H](C(=O)OC(c1ccccc1)c1ccccc1)[C@H]1O[C@@H](n2ccc(=O)[nH]c2=O)[C@@H]2OC(C)(C)O[C@@H]21,87
11,CC(C)(CNC(=O)C1CCN(Cc2ccc(Cl)cc2)CC1)c1nc(-c2ccc(Cl)c(O)c2)c(-c2ccncc2)[nH]1.Cl,100
12,O=C(CCNc1ccnc(NCC2CCCCC2)n1)Nc1ccccc1.O=C(O)C(F)(F)F,95
13,O=C(/C=C/c1ccc(Cl)c(Cl)c1)NCCCCCN1CCCN(C(=O)Nc2ccc(Cl)c(Cl)c2)CC1,100
14,CCOc1cc(Cl)c(C(C)NC(=O)c2ccccc2)cc1OCC (stereo unspecified),91
15,CCCc1cc(Cc2cnc(N)nc2N)cc(CC)c1O.Cl,87
16,CC(C)N1CCC(N(Cc2ccc(-c3ccc(Cl)cc3)cc2)C(=O)Cn2c(CCc3cccc(F)c3F)nc(=O)c3ccccc32)CC1.O=C(O)C(O)C(O)C(=O)O,86
17,COC(=O)Cc1ccc(N)c2ccccc12.Cl,98
18,CCC(C)(C)c1ccc(S(=O)(=O)Nc2ccc(Cl)c(OCCN3CCCCC3)c2)cc1,88

row,SMILES,Inhibition [%]
1,CCCCCCNC(=O)C1Cc2c([nH]c3ccc(Br)cc23)C2(CCN(Cc3ccccc3)CC2)N1 (stereo unspecified),100
2,CC(=O)Nc1ccccc1OCc1cc2cc(C(=O)N3CCC(N4C(=O)OCc5ccccc54)CC3)ccc2o1,99
3,O=C(/C=C/c1ccccc1Cl)Nc1ccc(Br)c(OCCN2CCC(O)(c3ccccc3)CC2)c1.O=C(O)C(=O)O,100
4,CN1CCc2cc(CN3CC4(C)CC3CC(C)(C)C4)c(O)cc2C(c2ccccc2)C1.Cl (stereo unspecified),98
5,COc1cc2c(cc1NS(=O)(=O)c1ccc(OCc3ccc(Br)cc3)cc1)CCN(C1CCC1)CC2.Cl,94
6,CN1CCCC(CN2CCN(Cc3ccc(-c4cccc(-c5nc6cc(F)ccc6[nH]5)c4)cc3)CC2)C1.O=C(O)C(F)(F)F (stereo unspecified),100
7,CCOc1ccc(-c2nonc2NC(=O)CC(C)C)cc1OCC,92
8,Nc1nc(-c2ccc3c(Nc4ccc(F)c(Cl)c4)ccnc3c2)cs1,100
9,Br.CCCN(CCCCCCN(CCC)CCc1ccc(O)c(O)c1)CCc1ccc(O)cc1,90
10,CCN1CCCC(Nc2ccnc3cc4ccccc4cc23)C1 (stereo unspecified),100
11,O=c1c2ccccc2[nH]c2nc3ccccc3c(Nc3ccccc3)c12,98
12,COc1ccc(OCc2ccccn2)c(C2CCN(CCCCNC(=O)c3ccc(NC(=O)c4ccc(Cl)cc4)cc3)CC2)c1.Cl,98
13,CN(C)CC(=O)NCC(NCCCNc1cc(=O)c2ccccc2[nH]1)c1cc(Br)cc(Br)c1 (stereo unspecified),98
14,CC(C)(C)Oc1ccc(C[C@@H]2NC3(C(=O)N(Cc4ccc(Cl)c(Cl)c4)c4ccccc43)C3C(=O)N(c4ccc(Br)cc4)C(=O)C32)cc1 (stereo partly specified),86
15,O=C(Nc1cccc(Cl)c1N1CCOCC1)C(Cl)(Cl)Cl,96
16,O=C(/C=C/c1ccc(Cl)cc1Cl)N1CCC(CCN2CCC(c3c[nH]c4ccccc34)CC2)CC1,98
17,Br.Cc1cc(Br)c(OCCCON2C(=N)N=C(N)NC2(C)C)c(Br)c1,95
18,O=C(/C=C/c1ccc(Cl)c(Cl)c1)NC1CCC(CN2CCC(c3c[nH]c4ccncc34)CC2)CC1 (stereo unspecified),100
